This note sets out measurements from PubChem BioAssay (Tox21).

“And” between values parts separate entries of the source, which are not always exact repeats. Equal values may be shown once. Results filed as inconclusive are left out. Where a call stands in place of a potency, no number is given. A number with no mark means an inactive call. The source made the active and inactive calls. Calls come from the whole dose curve; as a rule, active = well fitted cell-killing curve with a large enough effect in the repeat runs; inconclusive = weak or mixed curves, or effect the other way; inactive = flat fitted curve, though single readings scatter.
Potency is the fitted concentration of half-maximal effect.

This experiment can be described thus: qHTS assay to identify small molecule antagonists of the constitutive androstane receptor (CAR) signaling pathway - cell viability counter screen (AID 1224837). Note: nearly all actives have a fitted effect of over 45% in size. Particulars: HepG2-CYP2B6-hCAR viability, CellTiter-Fluor, 23 h, co-treated with 50 nM CITCO; series mostly up to 92.4 µM; activity change, negative = cytotoxicity: at the top concentration. The source says:
National Center for Advancing Translational Sciences [NCATS]
NIH Chemical Genomics Center [NCGC]
U.S. Environmental Protection Agency [EPA]
National Institutes of Environmental Health Sciences [NIEHS]
National Toxicology Program [NTP]
U.S. Food and Drug Administration [FDA]
The constitutive androstane receptor (CAR) is a nuclear receptor which regulates multiple drug metabolizing enzymes (DMEs) and transporters. Activating CAR will generally increase the transcription and subsequent translation of CYP2B6 and CYP3A4. These two DMEs represent about 50% of the drug metabolizing potential in the body. When CAR is deactivated, the metabolizing potential in the body will decrease, subsequently increasing the toxicity in the body or lowering the therapeutic potential of a pro-drug. Recently, there have also been studies performed indicating CARs role in energy metabolism and cancer therapy. Therefore, inhibiting CARs activity could have a potential effect on diabetes and cancer. Identifying environmental toxins and compounds which modulate CAR, through the use of the Tox21 10K compound collection, will be an important step in determining the toxicity and potential therapeutic effects these factors will have on the human body. To differentiate true CAR antagonists from cytotoxic substances, the assay is multiplexed with a cell viability assay.
Tox21 Assay Protocol Summary:
A double-stable (hCAR and CYP2B6-2.2kb) transfected cell line, derived from human hepatoma (HepG2) cells, was utilized for the duration of the quantitative high-throughput screens. The HepG2-CYP2B6-hCAR cells were dispensed at 2500 cells/4 uL/well in 1536-well white solid bottom plates using a Multidrop Combi. After the assay plates were incubated at 37 C/5% CO2 for 4 hrs, 23 nL of compounds at 15 concentrations (from 5-48 columns) or positive control (from 1 to 4 columns) were transferred to the assay plates using a Pintool station. One uL of CITCO (final concentration = 50 nM) was added, using a Flying Reagent Dispenser, inside each well. After a 23 hr incubation period at 37 C/5% CO2, 1 uL of CellTiter-Fluor reagent was added into each well of the assay plates using a Flying Reagent Dispenser. The fluorescence intensity in the plates was then measured using a ViewLux plate reader.
In the case of `c1ccc2c(c1)ccc1cc3c(ccc4ccccc43)cc12`, the Potency entry was “inactive”.
With `O=C(O)c1ccc(O)cc1`, the Potency result is “inactive”.
Still for that read-out and setting: then `CC1(C)O[C@@H]2C[C@H]3[C@@H]4C[C@H](F)C5=CC(=O)C=C[C@]5(C)[C@@]4(F)[C@@H](O)C[C@]3(C)[C@]2(C(=O)CO)O1`, with “inactive”.
Take `C=C1C[C@H]2[C@@H]3C=C(C)C4=CC(=O)CC[C@]4(C)[C@H]3CC[C@]2(C)[C@@]1(OC(C)=O)C(C)=O`: the “activity change, negative = cytotoxicity” value is -2.6% [at 42.5 µM].
Turning to `COC(=O)C(C)Oc1ccc(Oc2ncc(C(F)(F)F)cc2Cl)cc1` (stereo not given), the Potency result is “inactive”.
Turning to `CCC(=O)O[C@H]1[C@H](O[C@@H]2[C@@H](C)[C@H](O[C@H]3C[C@@](C)(OC)[C@@H](O)[C@H](C)O3)[C@@H](C)C(=O)O[C@H](CC)[C@@](C)(O)[C@H](O)[C@@H](C)C(=O)[C@H](C)C[C@@]2(C)O)O[C@H](C)C[C@@H]1N(C)C`, the “activity change, negative = cytotoxicity” value was -1.5% [at 42.5 µM].
Consider `O=C(CCCN1CCC(O)(c2ccc(Cl)cc2)CC1)c1ccc(F)cc1`, for which the Potency was 54.5 µM (active).
In the case of `c1ccc2c(c1)[nH]c1ccccc12`, the Potency result was “inactive”.
The same measure, in the same setting: for `Nc1cc(Cl)c(N)c(Cl)c1` the value was “inactive”; for `CCCCCCCCCCC(CO)CCCCCCCC` (stereo not given), “inactive”; for `CC(=O)Nc1ccc2c(c1)Cc1cc(NC(C)=O)ccc1-2`, “inactive”.
As for `C=C[C@H]1CN2CC[C@H]1C[C@H]2[C@H](O)c1ccnc2ccc(OC)cc12`, the “activity change, negative = cytotoxicity” value is -19.7% [at 42.5 µM].
As to `C=CCOC(=O)C(=C)C`, the Potency result is “inactive”.
Consider `O=C(O)COCCN1CCN(C(c2ccccc2)c2ccc(Cl)cc2)CC1` (stereo not given), for which the Potency entry was “inactive”.
Consider `CN(C)/N=N/c1nc[nH]c1C(N)=O`, for which the Potency entry is “inactive”.
On the same count and under the same terms, then `NCCOCCO`, with “inactive”; and `CCC/C=C/C=O`, with “inactive”.
Turning to `C=CC(=O)OCCCC`, the Potency entry is “inactive”.
The same measure, in the same setting: for `C[C@]12C=CC(=O)C=C1CC[C@H]1[C@@H]3C[C@@H](O)[C@](O)(C(=O)CO)[C@@]3(C)C[C@H](O)[C@@]12F` the value was “inactive”.
Regarding `ClC/C=C/CCl`, the Potency result was “inactive”.
Still for that read-out and setting: for `NCCN` the value was “inactive”; for `CC1(C)C(C=C(Cl)Cl)C1C(=O)OCc1cccc(Oc2ccccc2)c1` (stereo not given), “inactive”; for `C[C@]12CC[C@@H]3c4ccc(O)cc4CC[C@H]3[C@@H]1CC[C@@H]2O`, “inactive”.
Same read-out and setting: for `C[C@]12CC[C@@H]3c4ccc(O)cc4CC[C@H]3[C@@H]1CC[C@H]2O` the value was “inactive”.
As to `O=C(O)CCCC(=O)O`, the Potency result was “inactive”.
Consider `Nc1ccc(N)c(Cl)c1`, for which the Potency entry is “inactive”.
Same read-out and setting: for `C=C[Si](OCCOC)(OCCOC)OCCOC` the value was “inactive”; for `COc1ccc(-c2coc3cc(O)cc(O)c3c2=O)cc1`, “inactive”; for `Nc1ccc2c(O)cc(S(=O)(=O)O)cc2c1`, 19.4 µM (active) and 68.6 µM (active).
On the same count and under the same terms, for `CC(C)[N+](C)(CCOC(=O)C1c2ccccc2Oc2ccccc21)C(C)C` the value was “inactive”; for `Cc1ccc(S(=O)(=O)O)cc1C`, “inactive”; for `COc1ccc2nc(N)sc2c1`, “inactive”.
On the same count and under the same terms, then `CN(C)CCCN1c2ccccc2Sc2ccc(Cl)cc21`, with 54.5 µM (active); and `COC(=O)CC(=O)OC`, with “inactive”; and `Clc1ccc(Sc2cc(Cl)c(Cl)cc2Cl)cc1`, with “inactive”.
As for `O=C(O)c1cc(=O)[nH]c(=O)[nH]1`, the Potency result was “inactive”.
For the molecule `CC/C=C\C/C=C\C/C=C\CCCCCCCC(=O)O`, the Potency entry was “inactive”.
`Nc1ccc2c(c1)C(=O)c1ccccc1C2=O`: the “activity change, negative = cytotoxicity” value was -17.3%.
On to `CCc1cccc2c3c([nH]c12)C(CC)(CC(=O)O)OCC3` (stereo not given), for which the Potency result is “inactive”.
As for `COc1cc([C@H]2Oc3cc([C@H]4Oc5cc(O)cc(O)c5C(=O)[C@@H]4O)ccc3O[C@@H]2CO)ccc1O`, the “activity change, negative = cytotoxicity” value was -1.41% [at 42.5 µM].
